For some assays here: Entries with a potency or affinity are not part of this list.
Columns and labels:
Parameters in all cases: scale not given: direction of the effect not stated beside the values
[1] = target: Protein translocase subunit SecA (Escherichia coli (strain K12)) (UniProt P10408); experiment: Assay to Identify E. coli SecA ATPase Inhibitors; assay type: functional; settings: 30 µM
[2] = target: T1, Ubiquitin-activating enzyme e1, putative (Leishmania donovani (strain BPK282A1)) (UniProt E9BSI1); experiment: Leishmania donovani Ubiquitin Activating Enzyme (LdE1); assay type: functional; settings: 30 µM
T1 sequence (whole entry): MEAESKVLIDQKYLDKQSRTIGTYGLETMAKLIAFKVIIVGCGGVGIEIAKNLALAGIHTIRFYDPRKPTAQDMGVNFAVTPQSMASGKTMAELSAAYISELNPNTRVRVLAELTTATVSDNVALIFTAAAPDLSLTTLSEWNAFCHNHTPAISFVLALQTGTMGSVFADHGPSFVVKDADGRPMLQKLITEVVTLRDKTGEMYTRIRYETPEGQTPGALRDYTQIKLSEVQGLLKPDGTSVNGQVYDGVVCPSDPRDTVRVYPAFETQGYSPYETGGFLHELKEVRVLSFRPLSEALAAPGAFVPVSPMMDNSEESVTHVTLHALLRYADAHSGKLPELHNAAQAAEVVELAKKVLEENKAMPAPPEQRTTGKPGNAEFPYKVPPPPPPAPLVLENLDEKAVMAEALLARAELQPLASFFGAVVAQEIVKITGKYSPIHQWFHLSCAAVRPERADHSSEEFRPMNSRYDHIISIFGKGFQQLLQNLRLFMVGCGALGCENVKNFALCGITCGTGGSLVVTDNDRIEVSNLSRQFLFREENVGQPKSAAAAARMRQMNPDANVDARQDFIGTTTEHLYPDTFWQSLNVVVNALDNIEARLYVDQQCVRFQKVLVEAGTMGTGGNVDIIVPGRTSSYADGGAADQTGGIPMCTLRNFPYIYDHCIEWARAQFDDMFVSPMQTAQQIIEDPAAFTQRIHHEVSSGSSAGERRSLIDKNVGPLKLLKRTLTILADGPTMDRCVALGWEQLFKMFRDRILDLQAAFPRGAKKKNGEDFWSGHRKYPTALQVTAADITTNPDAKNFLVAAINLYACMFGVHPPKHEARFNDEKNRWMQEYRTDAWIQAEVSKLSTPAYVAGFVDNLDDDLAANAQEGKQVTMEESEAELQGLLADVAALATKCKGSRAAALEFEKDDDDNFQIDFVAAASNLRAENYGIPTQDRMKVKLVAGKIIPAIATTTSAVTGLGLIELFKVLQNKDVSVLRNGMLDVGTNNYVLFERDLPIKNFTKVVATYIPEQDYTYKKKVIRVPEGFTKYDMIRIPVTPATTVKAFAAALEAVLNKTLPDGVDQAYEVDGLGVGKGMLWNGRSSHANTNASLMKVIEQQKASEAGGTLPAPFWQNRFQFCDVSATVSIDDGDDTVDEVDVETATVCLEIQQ

[3] = target: AMP-activated protein kinase, AMPK (Homo sapiens) (UniProt P54646+O43741+P54619+Q9UGJ0+Q9Y478+Q13131+Q9UGI9); experiment: AMP-dependent Kinase enzyme assay. An in vitro enzyme assay that detects ADP turnover that is directly proportional to AMPK activity. This uses naive AMPK that is activated during the assay with MK-8722; assay type: functional; settings: 30 µM
[4] = target: Sialic acid-binding Ig-like lectin 9 (Homo sapiens) (UniProt Q9Y336); experiment: Hs-Siglec9 ALPHAscreen SOP 20170721; settings: 10 µM
Trypanosoma cruzi = experiment: Trypanosoma cruzi phosphomannomutase and mannose-1-phosphate guanylyltransferase assay; assay type: functional; settings: 10 µM
[5] = target: T2, Arginase-2, mitochondrial (Homo sapiens) (UniProt P78540); experiment: in vitro enzyme assay to detect the production of urea directly proportional to the activity of Arginase II; assay type: functional; settings: 33.3 µM; further: in the data most compounds retested in dose-response had high values
T2 sequence (whole entry): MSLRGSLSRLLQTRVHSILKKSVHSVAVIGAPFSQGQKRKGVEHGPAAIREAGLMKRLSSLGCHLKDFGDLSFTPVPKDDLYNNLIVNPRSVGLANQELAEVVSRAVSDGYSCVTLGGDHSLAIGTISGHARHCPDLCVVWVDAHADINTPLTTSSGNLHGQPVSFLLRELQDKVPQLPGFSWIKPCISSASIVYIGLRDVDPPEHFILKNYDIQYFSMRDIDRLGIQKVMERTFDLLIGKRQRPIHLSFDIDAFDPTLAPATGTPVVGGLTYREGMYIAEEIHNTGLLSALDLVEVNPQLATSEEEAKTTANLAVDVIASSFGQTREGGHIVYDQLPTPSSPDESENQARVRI

[6] = target: T3, Proteasome subunit beta (Trypanosoma cruzi) (UniProt O96673); experiment: Trypanosoma cruzi proteasome chymotrypsin-like activity (TcProtChymo) assay.; further: in the data most compounds retested in dose-response had high values; assay type: functional; settings: 9.37 µM
T3 sequence (whole entry): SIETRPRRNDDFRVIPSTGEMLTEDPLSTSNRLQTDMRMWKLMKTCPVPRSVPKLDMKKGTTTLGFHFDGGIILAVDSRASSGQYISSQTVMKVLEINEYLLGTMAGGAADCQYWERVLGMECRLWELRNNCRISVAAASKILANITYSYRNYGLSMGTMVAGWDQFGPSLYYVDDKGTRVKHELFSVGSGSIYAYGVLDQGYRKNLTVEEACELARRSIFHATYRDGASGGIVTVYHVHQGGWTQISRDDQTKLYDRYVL

Homo sapiens = species on record: Homo sapiens; experiment: To identify inhibition of the IFN signalling (Jak-Stat) pathway via expression of an eGFP reporter gene under the control of an IFN-stimulated response element (ISRE) containing MxA promoter.; assay type: functional; settings: 30 µM
[7] = target: T4, Tyrosyl-tRNA synthetase, putative (Trypanosoma cruzi (strain CL Brener)) (UniProt Q4DSP6); experiment: Trypanosoma cruzi tyrosyl tRNA synthetase (TcYRS) _High Tyrosine SOP; assay type: functional; settings: 30 µM; further: in the data most compounds retested in dose-response had high values
T4 sequence (whole entry): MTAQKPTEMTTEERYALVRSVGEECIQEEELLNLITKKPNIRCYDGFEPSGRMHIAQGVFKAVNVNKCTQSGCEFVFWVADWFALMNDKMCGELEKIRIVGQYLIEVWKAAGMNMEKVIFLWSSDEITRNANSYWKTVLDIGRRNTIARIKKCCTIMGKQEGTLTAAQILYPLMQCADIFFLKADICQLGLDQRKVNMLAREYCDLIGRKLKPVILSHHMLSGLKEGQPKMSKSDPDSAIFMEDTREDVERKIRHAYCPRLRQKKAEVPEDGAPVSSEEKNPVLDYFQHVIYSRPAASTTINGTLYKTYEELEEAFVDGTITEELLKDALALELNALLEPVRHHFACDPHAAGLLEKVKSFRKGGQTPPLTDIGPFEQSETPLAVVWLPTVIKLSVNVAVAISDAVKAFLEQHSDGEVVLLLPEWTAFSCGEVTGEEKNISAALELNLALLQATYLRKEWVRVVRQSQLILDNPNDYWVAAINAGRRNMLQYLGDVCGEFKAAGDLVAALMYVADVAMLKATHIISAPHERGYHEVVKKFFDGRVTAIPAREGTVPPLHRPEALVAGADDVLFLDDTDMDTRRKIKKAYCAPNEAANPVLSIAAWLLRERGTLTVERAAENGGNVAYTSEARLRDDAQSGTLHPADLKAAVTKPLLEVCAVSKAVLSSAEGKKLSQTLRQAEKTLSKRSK

[8] = target: T4, Tyrosyl-tRNA synthetase, putative (Trypanosoma cruzi (strain CL Brener)); experiment: Trypanosoma cruzi tyrosyl tRNA synthetase (TcYRS) SOP; assay type: functional; settings: 30 µM
[9] = target: Chromo domain-containing protein 1 (Saccharomyces cerevisiae (strain ATCC 204508 / S288c) (Baker's yeast)) (UniProt P32657); experiment: ScCHD-1 Enzyme Inhibition Assay; assay type: functional; settings: 30 µM; further: in the data most compounds retested in dose-response had high values
Sequence of Chromo domain-containing protein 1 (Saccharomyces cerevisiae (strain ATCC 204508 / S288c) (Baker's yeast)) (P32657 whole entry, the tested form may be a part): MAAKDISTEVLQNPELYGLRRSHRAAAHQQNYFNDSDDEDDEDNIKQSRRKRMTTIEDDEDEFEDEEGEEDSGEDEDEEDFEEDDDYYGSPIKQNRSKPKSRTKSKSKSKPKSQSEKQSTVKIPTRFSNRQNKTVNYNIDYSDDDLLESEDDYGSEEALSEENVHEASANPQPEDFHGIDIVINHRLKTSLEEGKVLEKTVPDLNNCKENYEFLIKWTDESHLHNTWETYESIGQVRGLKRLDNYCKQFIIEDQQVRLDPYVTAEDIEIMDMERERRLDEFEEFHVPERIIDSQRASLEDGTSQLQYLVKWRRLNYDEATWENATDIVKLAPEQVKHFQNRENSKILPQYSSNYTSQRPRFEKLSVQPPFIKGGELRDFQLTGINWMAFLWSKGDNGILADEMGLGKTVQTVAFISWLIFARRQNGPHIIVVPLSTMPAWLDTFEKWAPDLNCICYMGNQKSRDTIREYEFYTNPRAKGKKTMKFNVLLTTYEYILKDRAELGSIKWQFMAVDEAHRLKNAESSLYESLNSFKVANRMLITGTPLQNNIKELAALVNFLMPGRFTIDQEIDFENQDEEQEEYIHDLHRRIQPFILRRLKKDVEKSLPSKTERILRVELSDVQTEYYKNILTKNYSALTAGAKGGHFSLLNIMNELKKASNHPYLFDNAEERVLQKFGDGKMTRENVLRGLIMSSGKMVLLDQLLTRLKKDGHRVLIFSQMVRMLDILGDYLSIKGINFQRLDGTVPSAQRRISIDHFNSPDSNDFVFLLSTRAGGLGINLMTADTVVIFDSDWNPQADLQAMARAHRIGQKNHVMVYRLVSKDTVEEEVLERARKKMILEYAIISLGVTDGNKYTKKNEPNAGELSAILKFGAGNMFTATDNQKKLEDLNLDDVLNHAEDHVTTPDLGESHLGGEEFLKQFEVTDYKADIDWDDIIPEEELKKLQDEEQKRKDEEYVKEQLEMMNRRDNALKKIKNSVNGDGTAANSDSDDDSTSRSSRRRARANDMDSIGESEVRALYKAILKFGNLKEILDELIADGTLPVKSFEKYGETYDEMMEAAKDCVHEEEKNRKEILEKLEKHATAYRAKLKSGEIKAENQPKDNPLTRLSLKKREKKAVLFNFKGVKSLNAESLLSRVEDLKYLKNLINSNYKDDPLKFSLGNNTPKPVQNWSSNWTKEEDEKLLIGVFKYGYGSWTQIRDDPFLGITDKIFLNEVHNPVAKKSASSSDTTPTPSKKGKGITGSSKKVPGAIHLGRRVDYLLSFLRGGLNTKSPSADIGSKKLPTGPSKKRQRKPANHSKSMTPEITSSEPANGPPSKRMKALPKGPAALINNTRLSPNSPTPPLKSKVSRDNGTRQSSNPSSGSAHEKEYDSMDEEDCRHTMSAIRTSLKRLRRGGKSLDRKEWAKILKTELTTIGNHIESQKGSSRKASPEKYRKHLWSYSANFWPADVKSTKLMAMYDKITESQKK

Sequence of Sialic acid-binding Ig-like lectin 9 (Homo sapiens) (Q9Y336 whole entry): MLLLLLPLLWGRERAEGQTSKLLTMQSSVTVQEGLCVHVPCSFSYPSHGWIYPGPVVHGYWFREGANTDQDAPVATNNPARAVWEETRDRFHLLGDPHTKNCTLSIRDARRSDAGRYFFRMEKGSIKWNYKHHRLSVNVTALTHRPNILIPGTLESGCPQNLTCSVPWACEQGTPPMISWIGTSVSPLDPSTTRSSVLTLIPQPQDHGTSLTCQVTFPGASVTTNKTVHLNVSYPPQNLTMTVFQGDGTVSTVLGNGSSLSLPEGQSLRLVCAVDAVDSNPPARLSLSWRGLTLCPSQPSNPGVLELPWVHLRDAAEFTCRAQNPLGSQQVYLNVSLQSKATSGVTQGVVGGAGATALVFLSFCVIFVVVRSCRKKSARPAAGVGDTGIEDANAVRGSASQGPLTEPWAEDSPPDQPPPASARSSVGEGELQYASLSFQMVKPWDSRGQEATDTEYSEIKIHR
Sequence of Protein translocase subunit SecA (Escherichia coli (strain K12)) (P10408 whole entry): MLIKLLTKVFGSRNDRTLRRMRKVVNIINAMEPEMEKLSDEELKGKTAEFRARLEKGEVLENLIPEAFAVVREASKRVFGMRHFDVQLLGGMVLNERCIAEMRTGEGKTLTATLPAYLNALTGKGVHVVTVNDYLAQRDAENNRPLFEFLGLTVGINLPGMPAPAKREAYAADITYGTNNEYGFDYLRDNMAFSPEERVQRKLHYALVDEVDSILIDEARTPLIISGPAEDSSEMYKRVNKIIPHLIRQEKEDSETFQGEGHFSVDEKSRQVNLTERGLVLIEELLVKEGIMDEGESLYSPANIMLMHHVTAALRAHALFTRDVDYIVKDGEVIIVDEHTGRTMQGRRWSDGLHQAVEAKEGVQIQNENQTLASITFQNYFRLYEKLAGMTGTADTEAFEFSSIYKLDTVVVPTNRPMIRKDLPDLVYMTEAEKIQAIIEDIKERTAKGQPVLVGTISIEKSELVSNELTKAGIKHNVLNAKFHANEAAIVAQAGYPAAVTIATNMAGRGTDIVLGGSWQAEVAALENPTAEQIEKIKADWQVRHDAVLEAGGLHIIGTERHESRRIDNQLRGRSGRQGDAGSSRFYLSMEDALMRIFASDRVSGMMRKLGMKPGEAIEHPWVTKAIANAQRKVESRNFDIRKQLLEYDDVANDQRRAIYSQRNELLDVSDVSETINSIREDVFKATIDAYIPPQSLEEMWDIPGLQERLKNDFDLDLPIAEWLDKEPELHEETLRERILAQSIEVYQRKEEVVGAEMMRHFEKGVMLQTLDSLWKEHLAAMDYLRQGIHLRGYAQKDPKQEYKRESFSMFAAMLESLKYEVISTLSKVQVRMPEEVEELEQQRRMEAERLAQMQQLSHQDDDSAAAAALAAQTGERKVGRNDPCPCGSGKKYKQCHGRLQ

Row | Compound | Percent Effect [1] [%] | Percent Effect [2] [%] | Percent Effect [3] [%] | Percent Effect [4] [%] | Percent Effect (Trypanosoma cruzi) [%] | Percent Effect [5] [%] | Percent Effect [6] [%] | Percent Effect (Homo sapiens) [%] | Percent Effect [7] [%] | Percent Effect [8] [%] | Percent Effect [9] [%]
1 | COC(=O)c1cccc(C(=O)N2CCN(c3ccccc3F)CC2)n1 | -5.05 | 20.8 | -7.33 | -10.6 | 7.59 | 1.94 | 13.9 | 15.5 | 5.29 | 16.7 | -10.4
2 | O=C(c1cnccn1)N1CCN(Cc2ccncc2)c2ncccc2C1 | -1.27 | 0 | 2.52 | 4.53 | -1.54 | -20.2 | 2.73 | -10.5 | 2.08 | 2.5 | -3.2
3 | COc1cc(OC)c(C2Nc3cc(Cl)ccc3C3=NCCN32)cc1OC (centres undefined) | -5.59 | -8 | -2.93 | 2.92 | 6.89 | -3.5 | 1.32 | -10.9 | 7.45 | 14.1 | -5.67
4 | CSc1ncc(C(=O)N2C[C@H]3CC[C@@H]2CN(Cc2ccccc2)C3)cn1 | 0.697 | 2.74 | 22.7 | -2.06 | -6.66 | 2.27 | 11 | 4.63 | 6.45 | 10 | 0.291
5 | CC(C)(C)N1CCCN(C(=O)c2csc(S(N)(=O)=O)c2)CC1 | -8.14 | 0 | 1.87 | -9.76 | -5.57 | -2.73 | -0.258 | -7.17 | -3.23 | -6.17 | -1.28
6 | CC(C)c1nc(C2CCCN(C(=O)CCn3ccnc3)C2)no1 (centres undefined) | -0.0893 | 24.3 | -7.28 | -4.78 | 1.42 | -17.6 | 16.4 | 19.3 | 6.4 | 18.5 | -10.5
7 | CO[C@@H]1CCN(Cc2cnn(C)c2)[C@@H]2CN(Cc3ccco3)C[C@@H]21 | -5.25 | 4 | 5.3 | 4.49 | -1.38 | -0.528 | 11.8 | -13.9 | 0 | 2.56 | -0.166
8 | COCC1CC2(CCN(C(=O)c3cccn3C)CC2)CN1C(C)C (centres undefined) | -2.49 | -13.5 | 4.17 | -2.06 | 1.37 | -1.67 | 0.761 | -12.3 | 7.92 | 3.66 | -4.39
9 | COc1ccc(CN2CCn3cc(CN4CCCCC4)nc3C2)cc1 | -4.9 | 2.6 | 1.83 | -4.04 | -0.888 | -4.52 | 10.3 | -6.42 | 3.17 | -8.97 | -2.75
10 | CCN1CCN(C2CCN(Cc3ncc(C(C)(C)C)o3)CC2)C1=O | -2.95 | -7.79 | 6.42 | 7.85 | 1.47 | -1.47 | 7.2 | -13.2 | 6.67 | 7.06 | -19.1
11 | Cc1cc(C)n(CC2CCCN2C(=O)c2cc[nH]n2)n1 (centres undefined) | -7.68 | 16.5 | -4.09 | -3.12 | 0.923 | 0.215 | 8.58 | -2.4 | 7.29 | 17.7 | -34.4
12 | c1ccc(OCC2CC3(CCN(Cc4ccncc4)CC3)CO2)nc1 (centres undefined) | -3.46 | 9.33 | 6.58 | 5.09 | -4.13 | -4.4 | 12.2 | -5.36 | 2.12 | 7.69 | -5.62
13 | CN(C)CC1CSCCCN1C(=O)Nc1ccc(C(C)(C)C)cc1 (centres undefined) | -1.39 | 5.2 | 3.67 | 12.9 | -9.96 | -5.81 | 1.57 | 13.1 | 4.23 | 8.97 | -4.09
14 | CC(C)N1CCC(Cc2cc(-c3cccc(C(=O)O)c3)ncn2)C1 (centres undefined) | 1.6 | -9.46 | 7.52 | 4.36 | -1.78 | -0.232 | 2.5 | 0.46 | 2.15 | 1.3 | 20.8
15 | Cc1[nH]ccc1C(=O)N1CCC(c2nnc(Cn3ccnc3)n2C)CC1 | -1.99 | 8.22 | -2.31 | 4.71 | -4.56 | -4.79 | 15.3 | 22.3 | 6.25 | 16.1 | 0.967
16 | Cc1cc(C[C@@H]2COC[C@@H]2NC(=O)Cn2c(=O)oc3ccccc32)on1 | -0.169 | 5.48 | 1.35 | -2.12 | 3.33 | 8.64 | 1.77 | -6.43 | 4.3 | 7.5 | 1.28
17 | Cc1cccc(-c2nc(CN3CCc4c(ncn4C)C3)no2)c1 | -6.97 | 2.6 | -1.39 | -3.74 | -7.12 | 0.356 | 2.7 | 21.7 | -0.971 | -2.44 | -2.23
18 | Cc1cc(N2CCN(Cc3ccc(C)o3)CC2)cc(C)n1 | -4.6 | 5.33 | -0.471 | 15 | 1.46 | 2.08 | 20.2 | 2.05 | 8.2 | 16.1 | -6.19
19 | COCCNC(=O)[C@H]1C[C@@H]2CCN(c3nncs3)C[C@H]2O1 | -0.719 | -8.11 | 6.18 | -4.67 | -1.37 | 1.67 | -0.254 | 7 | 5.94 | 6.1 | 1.42

Source: ChEMBL document CHEMBL3988442, “University of Dundee, Small-Polar-MMV Screening Library” (2021)
